# Experiments:
# Assay in all cases: DAPPL (digital affinity profiling via proximity ligation, sequencing); 10 mM Tris-HCl pH 7.5, 50 mM NaCl, 1 mM DTT, 4% glycerol, room temperature, 30 min; GST-TFs on glutathione beads, 16-mer random dsDNA library, 0.1% formaldehyde crosslink after washing; high values mean tight binding
# [1] = biological target: T1, FLI1 (Homo sapiens, UniProt Q01543 1-452); settings: protein: recombinant; tags: N-terminal GST; dsDNA, one strand shown
# T1 sequence: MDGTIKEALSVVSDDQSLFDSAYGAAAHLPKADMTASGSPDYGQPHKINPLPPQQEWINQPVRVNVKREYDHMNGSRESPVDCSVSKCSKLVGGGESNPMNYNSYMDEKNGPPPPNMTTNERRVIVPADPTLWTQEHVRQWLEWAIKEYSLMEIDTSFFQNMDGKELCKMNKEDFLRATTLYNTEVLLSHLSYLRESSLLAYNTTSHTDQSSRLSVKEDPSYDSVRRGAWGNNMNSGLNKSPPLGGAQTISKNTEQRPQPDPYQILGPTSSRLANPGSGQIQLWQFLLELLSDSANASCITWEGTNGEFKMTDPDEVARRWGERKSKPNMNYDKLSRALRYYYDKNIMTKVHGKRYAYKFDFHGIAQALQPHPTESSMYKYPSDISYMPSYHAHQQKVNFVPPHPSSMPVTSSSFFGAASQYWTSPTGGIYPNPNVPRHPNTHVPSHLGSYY
# How it was run: (§1)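 Pools were built from human transcription factors expressed in yeast as GST fusions, captured on glutathione beads and DNA-barcoded, along with a tag-only sample. Incubation with 200 nmole of a 16-mer random double-stranded DNA library lasted 30 min at room temperature in Tris/NaCl/DTT/glycerol buffer, and was followed by washing, 0.1% formaldehyde crosslinking, proximity ligation, PCR amplification and Illumina NextSeq500 sequencing. Binding signal is the quotient of each hexamer's read frequency for a factor and its frequency for the tag-only sample.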
# [2] = biological target: T2, ELK1 (Homo sapiens, UniProt P19419 1-428); settings: protein: recombinant; tags: N-terminal GST; dsDNA, one strand shown
# T2 sequence: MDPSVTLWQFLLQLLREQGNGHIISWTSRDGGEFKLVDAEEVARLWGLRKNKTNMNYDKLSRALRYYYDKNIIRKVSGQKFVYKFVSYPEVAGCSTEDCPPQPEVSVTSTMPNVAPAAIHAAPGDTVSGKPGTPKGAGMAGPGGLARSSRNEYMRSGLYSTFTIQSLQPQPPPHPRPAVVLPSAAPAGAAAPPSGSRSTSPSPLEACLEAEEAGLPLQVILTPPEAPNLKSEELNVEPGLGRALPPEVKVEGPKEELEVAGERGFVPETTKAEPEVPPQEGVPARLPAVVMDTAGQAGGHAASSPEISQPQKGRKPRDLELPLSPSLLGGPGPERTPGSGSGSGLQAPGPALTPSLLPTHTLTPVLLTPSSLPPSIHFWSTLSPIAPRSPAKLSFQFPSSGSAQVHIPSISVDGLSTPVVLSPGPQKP
# How it was run: as §1
# [3] = biological target: T3, GABPA (Homo sapiens, UniProt Q06546 1-454); settings: protein: recombinant; tags: N-terminal GST; dsDNA, one strand shown
# T3 sequence: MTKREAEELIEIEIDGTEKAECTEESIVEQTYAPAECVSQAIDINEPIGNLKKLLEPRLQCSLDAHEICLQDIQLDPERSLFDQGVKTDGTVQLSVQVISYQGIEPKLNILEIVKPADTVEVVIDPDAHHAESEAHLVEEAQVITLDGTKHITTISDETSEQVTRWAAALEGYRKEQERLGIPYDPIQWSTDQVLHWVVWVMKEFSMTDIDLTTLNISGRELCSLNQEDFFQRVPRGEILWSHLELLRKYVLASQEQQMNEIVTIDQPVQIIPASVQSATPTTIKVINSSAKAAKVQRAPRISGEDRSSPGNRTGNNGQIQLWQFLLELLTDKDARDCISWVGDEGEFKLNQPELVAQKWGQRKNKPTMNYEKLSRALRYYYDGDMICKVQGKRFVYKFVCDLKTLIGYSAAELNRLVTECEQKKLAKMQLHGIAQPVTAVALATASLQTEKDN
# How it was run: as §1
# [4] = biological target: T4, ERG (Homo sapiens, UniProt P11308 1-479); settings: protein: recombinant; tags: N-terminal GST; dsDNA, one strand shown
# T4 sequence: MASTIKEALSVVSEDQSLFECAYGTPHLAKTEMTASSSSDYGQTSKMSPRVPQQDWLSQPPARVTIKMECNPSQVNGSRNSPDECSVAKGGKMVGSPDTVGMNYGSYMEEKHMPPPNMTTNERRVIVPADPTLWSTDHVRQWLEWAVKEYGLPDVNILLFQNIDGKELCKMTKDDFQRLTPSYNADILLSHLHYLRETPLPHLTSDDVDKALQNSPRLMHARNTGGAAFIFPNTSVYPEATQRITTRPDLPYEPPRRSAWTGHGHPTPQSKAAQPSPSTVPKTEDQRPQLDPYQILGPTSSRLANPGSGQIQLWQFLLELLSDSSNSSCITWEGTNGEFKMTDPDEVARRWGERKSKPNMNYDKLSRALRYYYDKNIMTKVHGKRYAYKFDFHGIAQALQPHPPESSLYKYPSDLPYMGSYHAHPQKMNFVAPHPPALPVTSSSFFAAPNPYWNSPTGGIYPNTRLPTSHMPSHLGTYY
# How it was run: as §1
# [5] = biological target: ELF1 (Homo sapiens, UniProt P32519 1-619); settings: protein: recombinant; tags: N-terminal GST; dsDNA, one strand shown
# How it was run: as §1
# [6] = biological target: T5, EHF (Homo sapiens, UniProt Q9NZC4 1-300); settings: protein: recombinant; tags: N-terminal GST; dsDNA, one strand shown
# T5 sequence: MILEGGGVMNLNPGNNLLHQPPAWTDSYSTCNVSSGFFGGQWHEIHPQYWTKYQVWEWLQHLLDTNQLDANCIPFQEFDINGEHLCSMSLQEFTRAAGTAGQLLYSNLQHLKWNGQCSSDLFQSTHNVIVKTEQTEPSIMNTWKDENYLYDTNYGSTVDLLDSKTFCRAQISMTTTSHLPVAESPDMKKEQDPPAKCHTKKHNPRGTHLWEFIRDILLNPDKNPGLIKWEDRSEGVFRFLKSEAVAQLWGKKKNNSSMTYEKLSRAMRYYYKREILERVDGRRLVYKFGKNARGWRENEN
# How it was run: as §1
# [7] = biological target: SPI1 (Homo sapiens, UniProt P17947 1-270); settings: protein: recombinant; tags: N-terminal GST; dsDNA, one strand shown
# How it was run: as §1
# [8] = biological target: SPIB (Homo sapiens, UniProt Q01892 1-262); settings: protein: recombinant; tags: N-terminal GST; dsDNA, one strand shown
# How it was run: as §1
# [9] = biological target: T6, ELK3 (Homo sapiens, UniProt P41970 1-407); settings: protein: recombinant; tags: N-terminal GST; dsDNA, one strand shown
# T6 sequence: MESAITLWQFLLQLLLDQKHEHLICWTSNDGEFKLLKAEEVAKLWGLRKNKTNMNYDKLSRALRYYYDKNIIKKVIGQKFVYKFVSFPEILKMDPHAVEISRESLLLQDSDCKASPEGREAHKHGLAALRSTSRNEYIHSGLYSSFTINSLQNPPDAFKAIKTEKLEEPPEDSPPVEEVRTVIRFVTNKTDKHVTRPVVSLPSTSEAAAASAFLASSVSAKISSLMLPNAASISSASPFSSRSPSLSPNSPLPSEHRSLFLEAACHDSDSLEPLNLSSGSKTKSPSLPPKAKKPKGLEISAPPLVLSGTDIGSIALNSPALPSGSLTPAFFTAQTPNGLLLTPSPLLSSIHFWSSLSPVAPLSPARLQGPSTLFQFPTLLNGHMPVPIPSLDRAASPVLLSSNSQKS
# How it was run: as §1
# [10] = biological target: T7, FEV (Homo sapiens, UniProt Q99581 1-238); settings: protein: recombinant; tags: N-terminal GST; dsDNA, one strand shown
# T7 sequence: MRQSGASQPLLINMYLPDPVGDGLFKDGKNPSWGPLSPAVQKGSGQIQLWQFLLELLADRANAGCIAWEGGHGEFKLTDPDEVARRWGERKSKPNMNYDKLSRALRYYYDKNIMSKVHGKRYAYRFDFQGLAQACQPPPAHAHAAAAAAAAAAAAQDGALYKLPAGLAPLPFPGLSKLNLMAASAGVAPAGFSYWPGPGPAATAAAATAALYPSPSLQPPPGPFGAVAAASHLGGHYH
# How it was run: as §1
# [11] = biological target: ETV5 (Homo sapiens, UniProt P41161 1-510); settings: protein: recombinant; tags: N-terminal GST; dsDNA, one strand shown
# How it was run: as §1
# [12] = biological target: HSF1 (Homo sapiens, UniProt Q00613 1-529); settings: protein: recombinant; tags: N-terminal GST; chain copies: 3; dsDNA, one strand shown
# How it was run: as §1
# [13] = biological target: T8, SPIC (Homo sapiens, UniProt Q8N5J4 1-248); settings: protein: recombinant; tags: N-terminal GST; dsDNA, one strand shown
# T8 sequence: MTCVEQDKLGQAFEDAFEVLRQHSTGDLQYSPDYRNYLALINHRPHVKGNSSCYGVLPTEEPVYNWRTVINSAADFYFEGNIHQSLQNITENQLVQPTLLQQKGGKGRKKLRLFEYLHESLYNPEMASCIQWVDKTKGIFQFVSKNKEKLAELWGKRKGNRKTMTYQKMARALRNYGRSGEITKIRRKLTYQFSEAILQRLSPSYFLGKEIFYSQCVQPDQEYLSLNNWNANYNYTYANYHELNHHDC
# How it was run: as §1
# [14] = biological target: ELF4 (Homo sapiens, UniProt Q99607 1-663); settings: protein: recombinant; tags: N-terminal GST; dsDNA, one strand shown
# How it was run: as §1
# [15] = biological target: T9, ELK4 (Homo sapiens, UniProt P28324-2 1-405); settings: protein: recombinant; tags: N-terminal GST; dsDNA, one strand shown
# T9 sequence: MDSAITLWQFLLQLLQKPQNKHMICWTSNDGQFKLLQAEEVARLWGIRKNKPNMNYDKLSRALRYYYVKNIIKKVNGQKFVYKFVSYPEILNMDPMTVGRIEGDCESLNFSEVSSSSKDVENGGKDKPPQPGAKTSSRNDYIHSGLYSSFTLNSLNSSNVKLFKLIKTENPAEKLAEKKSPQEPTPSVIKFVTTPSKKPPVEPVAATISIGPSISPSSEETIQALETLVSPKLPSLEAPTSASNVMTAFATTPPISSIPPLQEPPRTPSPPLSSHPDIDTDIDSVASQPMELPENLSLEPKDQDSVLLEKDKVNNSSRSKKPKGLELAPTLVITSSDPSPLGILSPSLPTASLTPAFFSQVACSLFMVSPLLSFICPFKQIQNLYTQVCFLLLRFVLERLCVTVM
# How it was run: as §1
# [16] = biological target: T10, ETV2 (Homo sapiens, UniProt O00321 1-342); settings: protein: recombinant; tags: N-terminal GST; dsDNA, one strand shown
# T10 sequence: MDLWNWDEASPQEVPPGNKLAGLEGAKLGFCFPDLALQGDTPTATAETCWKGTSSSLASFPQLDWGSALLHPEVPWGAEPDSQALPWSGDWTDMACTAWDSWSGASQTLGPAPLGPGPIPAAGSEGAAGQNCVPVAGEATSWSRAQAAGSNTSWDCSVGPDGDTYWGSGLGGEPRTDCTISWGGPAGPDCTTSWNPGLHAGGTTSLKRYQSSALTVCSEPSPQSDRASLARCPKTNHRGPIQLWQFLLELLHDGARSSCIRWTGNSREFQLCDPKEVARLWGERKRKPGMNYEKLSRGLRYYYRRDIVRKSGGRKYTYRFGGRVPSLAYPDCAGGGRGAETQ
# How it was run: as §1
# [17] = biological target: T11, ELF3 (Homo sapiens, UniProt P78545 1-371); settings: protein: recombinant; tags: N-terminal GST; dsDNA, one strand shown
# T11 sequence: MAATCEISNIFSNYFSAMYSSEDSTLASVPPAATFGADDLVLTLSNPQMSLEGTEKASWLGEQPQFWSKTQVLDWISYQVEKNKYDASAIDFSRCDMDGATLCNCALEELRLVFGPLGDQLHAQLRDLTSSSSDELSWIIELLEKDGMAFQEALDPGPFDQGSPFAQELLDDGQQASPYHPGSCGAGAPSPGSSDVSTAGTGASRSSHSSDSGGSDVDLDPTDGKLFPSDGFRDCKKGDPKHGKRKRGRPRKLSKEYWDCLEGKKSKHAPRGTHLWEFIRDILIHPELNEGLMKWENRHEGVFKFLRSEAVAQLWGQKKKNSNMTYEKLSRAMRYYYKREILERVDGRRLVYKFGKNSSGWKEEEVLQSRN
# How it was run: as §1
# [18] = biological target: CRX (Homo sapiens, UniProt O43186 1-299); settings: protein: recombinant; tags: N-terminal GST; dsDNA, one strand shown
# How it was run: as §1
# [19] = biological target: ETV1 (Homo sapiens, UniProt P50549 1-477); settings: protein: recombinant; tags: N-terminal GST; dsDNA, one strand shown
# How it was run: as §1
# Sequence of HSF1 (Q00613 whole entry): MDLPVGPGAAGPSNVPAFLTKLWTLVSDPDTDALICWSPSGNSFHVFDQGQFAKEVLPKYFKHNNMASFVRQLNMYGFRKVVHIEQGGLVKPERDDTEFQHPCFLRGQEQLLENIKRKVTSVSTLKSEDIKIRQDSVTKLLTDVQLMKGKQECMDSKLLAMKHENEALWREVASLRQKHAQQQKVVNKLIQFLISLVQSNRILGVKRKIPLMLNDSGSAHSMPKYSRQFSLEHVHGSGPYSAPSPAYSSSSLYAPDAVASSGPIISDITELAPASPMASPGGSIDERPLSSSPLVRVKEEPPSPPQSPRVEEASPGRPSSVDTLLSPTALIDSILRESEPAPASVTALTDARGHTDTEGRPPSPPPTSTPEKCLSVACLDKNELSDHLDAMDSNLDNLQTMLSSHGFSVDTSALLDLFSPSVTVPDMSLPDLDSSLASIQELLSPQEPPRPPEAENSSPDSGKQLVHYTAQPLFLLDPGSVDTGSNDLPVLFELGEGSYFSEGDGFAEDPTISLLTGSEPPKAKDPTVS
# Sequence of ELF1 (P32519 whole entry): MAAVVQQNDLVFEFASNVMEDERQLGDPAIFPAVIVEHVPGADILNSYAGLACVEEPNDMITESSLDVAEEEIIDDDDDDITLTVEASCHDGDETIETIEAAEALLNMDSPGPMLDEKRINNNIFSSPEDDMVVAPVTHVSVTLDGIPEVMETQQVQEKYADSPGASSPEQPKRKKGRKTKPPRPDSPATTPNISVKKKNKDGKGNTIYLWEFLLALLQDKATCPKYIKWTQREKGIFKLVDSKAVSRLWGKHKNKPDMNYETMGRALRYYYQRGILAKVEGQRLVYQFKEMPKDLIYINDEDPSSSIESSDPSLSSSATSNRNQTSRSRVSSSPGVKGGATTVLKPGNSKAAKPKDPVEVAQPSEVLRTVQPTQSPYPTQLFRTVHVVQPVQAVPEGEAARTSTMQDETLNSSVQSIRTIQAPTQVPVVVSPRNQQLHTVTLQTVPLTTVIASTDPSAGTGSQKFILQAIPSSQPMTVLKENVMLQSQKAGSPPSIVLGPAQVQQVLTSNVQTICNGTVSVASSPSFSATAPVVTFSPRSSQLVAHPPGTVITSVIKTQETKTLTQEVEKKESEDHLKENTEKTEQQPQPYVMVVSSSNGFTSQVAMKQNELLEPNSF
# Sequence of ELF4 (Q99607 whole entry): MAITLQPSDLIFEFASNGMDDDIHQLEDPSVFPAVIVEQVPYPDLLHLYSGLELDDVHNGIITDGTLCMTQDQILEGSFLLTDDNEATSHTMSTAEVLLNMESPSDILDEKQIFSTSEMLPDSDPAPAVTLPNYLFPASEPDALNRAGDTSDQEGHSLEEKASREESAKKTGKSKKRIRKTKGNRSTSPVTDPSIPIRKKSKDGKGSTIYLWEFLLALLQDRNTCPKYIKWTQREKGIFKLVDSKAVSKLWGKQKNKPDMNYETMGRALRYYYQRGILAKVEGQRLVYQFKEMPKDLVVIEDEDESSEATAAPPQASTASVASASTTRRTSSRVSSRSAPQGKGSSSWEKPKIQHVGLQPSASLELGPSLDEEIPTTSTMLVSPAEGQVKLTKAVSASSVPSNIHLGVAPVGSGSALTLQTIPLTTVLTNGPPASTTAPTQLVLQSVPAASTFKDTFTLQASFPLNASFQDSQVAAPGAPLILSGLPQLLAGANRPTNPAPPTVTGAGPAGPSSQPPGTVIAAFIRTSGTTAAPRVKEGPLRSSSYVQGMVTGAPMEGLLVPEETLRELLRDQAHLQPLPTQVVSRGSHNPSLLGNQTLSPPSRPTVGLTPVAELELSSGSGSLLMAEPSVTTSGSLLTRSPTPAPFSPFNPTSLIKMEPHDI
# Sequence of CRX (O43186 whole entry): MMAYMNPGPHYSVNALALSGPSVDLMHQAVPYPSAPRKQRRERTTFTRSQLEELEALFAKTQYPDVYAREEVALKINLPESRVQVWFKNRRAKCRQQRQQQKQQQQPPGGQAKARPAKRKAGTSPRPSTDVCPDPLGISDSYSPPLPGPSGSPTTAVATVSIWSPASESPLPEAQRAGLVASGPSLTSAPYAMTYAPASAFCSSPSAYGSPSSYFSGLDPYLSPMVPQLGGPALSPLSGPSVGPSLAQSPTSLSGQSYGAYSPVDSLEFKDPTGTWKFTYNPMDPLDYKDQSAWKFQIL
# Sequence of SPIB (Q01892 whole entry): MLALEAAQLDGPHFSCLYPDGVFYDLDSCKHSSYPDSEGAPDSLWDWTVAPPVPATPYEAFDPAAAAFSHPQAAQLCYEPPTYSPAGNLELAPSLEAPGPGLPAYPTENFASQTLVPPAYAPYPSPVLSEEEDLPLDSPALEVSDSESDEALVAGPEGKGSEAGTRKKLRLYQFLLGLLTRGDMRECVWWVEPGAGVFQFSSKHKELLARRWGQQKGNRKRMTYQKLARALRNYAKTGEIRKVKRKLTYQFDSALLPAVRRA
# Sequence of ETV1 (P50549 whole entry): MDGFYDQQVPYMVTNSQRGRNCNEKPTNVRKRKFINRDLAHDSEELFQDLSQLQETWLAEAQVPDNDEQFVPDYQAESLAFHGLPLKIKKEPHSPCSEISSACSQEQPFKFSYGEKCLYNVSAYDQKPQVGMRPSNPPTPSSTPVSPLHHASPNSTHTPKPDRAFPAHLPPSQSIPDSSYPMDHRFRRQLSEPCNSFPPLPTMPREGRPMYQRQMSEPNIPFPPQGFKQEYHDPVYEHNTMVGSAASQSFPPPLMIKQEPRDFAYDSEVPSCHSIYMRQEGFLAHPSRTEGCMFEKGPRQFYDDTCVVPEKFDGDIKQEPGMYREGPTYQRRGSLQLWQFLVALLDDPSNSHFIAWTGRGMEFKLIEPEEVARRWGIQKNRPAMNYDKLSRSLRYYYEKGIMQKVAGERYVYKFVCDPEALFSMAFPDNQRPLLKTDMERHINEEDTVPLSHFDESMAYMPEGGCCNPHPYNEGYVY
# Sequence of ETV5 (P41161 whole entry): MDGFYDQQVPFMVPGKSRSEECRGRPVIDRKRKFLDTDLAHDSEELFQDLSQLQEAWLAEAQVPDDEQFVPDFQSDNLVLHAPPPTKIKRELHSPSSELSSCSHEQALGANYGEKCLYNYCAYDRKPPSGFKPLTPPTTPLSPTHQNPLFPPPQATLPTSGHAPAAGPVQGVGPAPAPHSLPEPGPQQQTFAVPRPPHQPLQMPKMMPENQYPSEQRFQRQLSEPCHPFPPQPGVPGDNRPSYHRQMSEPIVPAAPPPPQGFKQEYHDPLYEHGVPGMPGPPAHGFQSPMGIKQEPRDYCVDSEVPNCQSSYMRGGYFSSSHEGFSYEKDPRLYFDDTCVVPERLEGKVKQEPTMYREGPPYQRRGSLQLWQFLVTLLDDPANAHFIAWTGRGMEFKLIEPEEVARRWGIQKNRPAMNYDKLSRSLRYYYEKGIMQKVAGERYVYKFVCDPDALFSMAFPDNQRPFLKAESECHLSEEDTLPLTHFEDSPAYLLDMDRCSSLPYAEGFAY
sequence,measurement,setting,value
TCCTGA,binding signal,[1],"1.43 fold enrichment (6-mer frequency, TF over GST control)"
same,binding signal,[2],"1.45 fold enrichment (6-mer frequency, TF over GST control)"
same,binding signal,[3],"1.47 fold enrichment (6-mer frequency, TF over GST control)"
same,binding signal,[4],"1.5 fold enrichment (6-mer frequency, TF over GST control)"
same,binding signal,[5],"1.41 fold enrichment (6-mer frequency, TF over GST control)"
same,binding signal,[6],"1.45 fold enrichment (6-mer frequency, TF over GST control)"
same,binding signal,[7],"1.47 fold enrichment (6-mer frequency, TF over GST control)"
same,binding signal,[8],"1.46 fold enrichment (6-mer frequency, TF over GST control)"
same,binding signal,[9],"1.54 fold enrichment (6-mer frequency, TF over GST control)"
same,binding signal,[10],"1.31 fold enrichment (6-mer frequency, TF over GST control)"
same,binding signal,[11],"1.53 fold enrichment (6-mer frequency, TF over GST control)"
same,binding signal,[12],"1.57 fold enrichment (6-mer frequency, TF over GST control)"
same,binding signal,[13],"1.32 fold enrichment (6-mer frequency, TF over GST control)"
same,binding signal,[14],"1.39 fold enrichment (6-mer frequency, TF over GST control)"
same,binding signal,[15],"1.29 fold enrichment (6-mer frequency, TF over GST control)"
same,binding signal,[16],"1.66 fold enrichment (6-mer frequency, TF over GST control)"
same,binding signal,[17],"1.39 fold enrichment (6-mer frequency, TF over GST control)"
same,binding signal,[18],"1.25 fold enrichment (6-mer frequency, TF over GST control)"
same,binding signal,[19],"1.49 fold enrichment (6-mer frequency, TF over GST control)"

# From paper PMC7862700, “An all-to-all approach to the identification of sequence-specific readers for epigenetic DNA modifications on cytosine”
